Laboratory results from ChEMBL document CHEMBL3988442, “University of Dundee, Small-Polar-MMV Screening Library” (2021).
About 950 (1.4%) of roughly 69,000 compounds showed an effect of 50% or more. The full list was thinned out, with strong results kept by preference.

The molecules below were run on Mycobacterium tuberculosis (assay: Cornell M. t heat shock assay; also: in the data most compounds retested in dose-response had high values).
Assay type: functional, organism-based
Design: dose or concentration left out as unconfirmed
With CN(C)C(=O)[C@@H]1C[C@@H]2CCN(C3CCOCC3)C[C@H]2O1.O=C(O)C(F)(F)F the “Percent Effect” value was -21.42%. With COc1cccc([C@H]2CN(C(C)=O)[C@@H]3CCN(Cc4ccsc4)C[C@H]23)c1.Cl the “Percent Effect” value was -8.302%. With COCC1Cn2nnc(-c3cnn(C)c3)c2CN1Cc1ccsc1.O=C(O)C(F)(F)F (stereo not drawn) the “Percent Effect” value was 14.81%. CCCC(NC(=O)c1ccccn1)c1nnc2ccccn12 (stereo not drawn) was tested, and the “Percent Effect” value was -4.17%. In the case of Cl.Cl.c1ccc(COC[C@@H]2CCC[C@@]23CNCCO3)nc1, the “Percent Effect” value is reported as 33.86%. CN1CCN(C(=O)c2ncn3c2CN(C)S(=O)(=O)c2ccccc2-3)CC1.O=C(O)C(F)(F)F was tested, and the “Percent Effect” value was -21.31%. CCCn1c(NCCc2ccccc2)nc2c(C)nn(C)c2c1=O was tested, and the “Percent Effect” value was 22.06%. For Cn1ccnc1-c1nc(NC2CCCC2)ncc1-c1cccc(F)c1, the “Percent Effect” value was 85.28%. With CC1CN(CC(=O)NCCc2ccccc2)CCN1c1nccs1 (stereo not drawn) the “Percent Effect” value was -17%. With Cc1cccc(NC(=O)c2csc(NCC(C)C)n2)n1 the “Percent Effect” value was -0.3454%. For CCC(C)Oc1ccc(CNCCNC(C)=O)cc1Cl (stereo not drawn), the “Percent Effect” value was -0.254%. For CCNc1ccnc(CN2CCCC2C(=O)Nc2nccs2)c1 (stereo not drawn), the “Percent Effect” value was 13.04%. In the case of CCCc1cc(=O)n(CC(N)=O)c(-n2nc(C)cc2C)n1, the “Percent Effect” value is reported as 28.09%. In the case of Cc1csc(CN(C)c2cc(C)nc3c(C)c(C)nn23)n1, the “Percent Effect” value is reported as 96.63%. Cn1cccc1CN1CCc2c(nc(-c3ccccn3)[nH]c2=O)C1 was tested, and the “Percent Effect” value was 73.71%. In the case of COc1cccc(OCCNCc2ccccc2)c1.O=C(O)C(=O)O, the “Percent Effect” value is reported as -6.728%. Cn1c(CNCC2CCCN2c2cccnn2)nc2ccccc21 (stereo not drawn) was tested, and the “Percent Effect” value was 3.675%. CC(C)(C)c1nc(CN2CCc3onc(-c4cccc(F)c4)c3C2)no1 was tested, and the “Percent Effect” value was 31.99%. In the case of Cc1nc(CN2CCOCC3(CCN(c4cnccn4)CC3)C2)cs1.O=C(O)C(F)(F)F, the “Percent Effect” value is reported as -3.315%. With CC(C)(C#N)C(=O)Nc1nccn1Cc1ccc(Br)cc1 the “Percent Effect” value was 102.4%. CCN(CC)Cc1ccc(C(=O)N2CCN(CC(C)O)CC2)cc1 (stereo not drawn) was tested, and the “Percent Effect” value was 9.654%. For CCCN1CCC(c2nc3ccc(-c4ccccc4)cn3n2)CC1.O=C(O)C(F)(F)F, the “Percent Effect” value was -8.011%. In the case of CC(=O)N1N=C(c2ccccc2)OC1C(=O)NCCOc1ccccc1 (stereo not drawn), the “Percent Effect” value is reported as 46.95%. CN(C)C(=O)c1cn[nH]c1C1CCCN1Cc1nccn1C.O=CO (stereo not drawn) was tested, and the “Percent Effect” value was -23.16%. In the case of CCN(CC)C(=O)CN(C)C(=O)c1ccc(-c2ccsc2)nc1C, the “Percent Effect” value is reported as -2.005%. With CC(C)c1nc(N2CCC(N3CCSCC3)CC2)c2cnn(C)c2n1 the “Percent Effect” value was -6.323%. With CN(C)CCCNCCC(c1ccccc1)C1CCOC(C)(C)C1.O=C(O)C(=O)O (stereo not drawn) the “Percent Effect” value was 21.84%. With Cn1ccc(C(=O)N2C[C@@H]3OCCN(c4ncccn4)[C@@H]3C2)n1.O=C(O)C(F)(F)F the “Percent Effect” value was -20%. O=C(O)C(F)(F)F.O=C(c1cccc(F)c1)N1C[C@H]2CN(Cc3ccccn3)C[C@H]2C1 was tested, and the “Percent Effect” value was -10.41%. CN(C)C(=O)COCC1CN(Cc2cccs2)Cc2ncn(C)c21.O=C(O)C(F)(F)F.O=C(O)C(F)(F)F (stereo not drawn) was tested, and the “Percent Effect” value was -34.33%. O=C(O)C(F)(F)F.O=C1CC(c2ccccc2)C2(CCN(Cc3nccs3)CC2)N1 (stereo not drawn) was tested, and the “Percent Effect” value was -1.259%. Cc1nc(Nc2cnccn2)cc(C2CN(C(C)C)C2)n1.O=CO was tested, and the “Percent Effect” value was -9.635%. CC(C)c1nnc2n1CC(CNCc1ccsc1)CC2 (stereo not drawn) was tested, and the “Percent Effect” value was -8.8%. In the case of CCc1ccc(CN(C)Cc2nc(-c3cnccn3)no2)nc1, the “Percent Effect” value is reported as 20.61%. With CN(C(=O)C1CCCCC1)[C@@H]1CCC[C@@H](N2CCOCC2)[C@@H]1O the “Percent Effect” value was -6.532%. CCN1Cc2nccn2CC(COCc2csc(C)n2)C1.O=C(O)C(F)(F)F.O=C(O)C(F)(F)F (stereo not drawn) was tested, and the “Percent Effect” value was 34.39%. O=C(O)C(F)(F)F.O=C(c1cnccn1)N1C[C@@H](OCc2cccnc2)[C@H]2OCCC[C@H]21 was tested, and the “Percent Effect” value was -23.96%. With O=C(C[C@@H]1COC[C@H]2CN(C(=O)c3cccnc3)C[C@@H]12)N1CCOCC1.O=C(O)C(F)(F)F the “Percent Effect” value was -5.703%. With Cc1nn(C)c(Cl)c1CNCc1cccnc1N1CCN(C)CC1.Cl the “Percent Effect” value was -22.17%. For COC(=O)C(NC(=O)c1ccc(N(C)C)nc1)c1ccccc1 (stereo not drawn), the “Percent Effect” value was 22%. With CCn1ncc(-c2cc(C(F)(F)F)nc(N3CCC(N)CC3)n2)c1C the “Percent Effect” value was 23.29%. In the case of O=C(O)C(F)(F)F.c1nc2c(c(C3CC3)n1)CCN(CC1CCOC1)CC2 (stereo not drawn), the “Percent Effect” value is reported as 4.72%. With O=C(O)C(F)(F)F.O=C(c1ccco1)N1CCOCC2(C1)CN(c1cccnc1)C(=O)CO2 (stereo not drawn) the “Percent Effect” value was -36.47%. Cc1cn2c(n1)C(CNCC1=Cc3ccccc3OC1)CCC2 (stereo not drawn) was tested, and the “Percent Effect” value was 28.86%. For CC(C)c1cc(CN2CCC(CC(=O)O)CC2)no1, the “Percent Effect” value was 6.455%. In the case of CC(C)NC(=O)N1CC[C@H]2[C@H]1CCN2c1ncccn1.O=C(O)C(F)(F)F, the “Percent Effect” value is reported as -6.623%. For c1ccc2nc(CN3CCCC3c3noc(C4CC4)n3)ccc2c1 (stereo not drawn), the “Percent Effect” value was 108.9%. In the case of COCCN1CCC(c2nc3ccc(NC4CCC4)cn3n2)CC1.O=C(O)C(F)(F)F, the “Percent Effect” value is reported as 43.84%. For CC(=O)NCCc1cc2nc(-c3ccncc3)ccn2n1, the “Percent Effect” value was 1.137%. O=C(O)C(F)(F)F.c1cnc(N2CCO[C@H]3[C@H](OCC4CC4)CC[C@@H]32)nc1 was tested, and the “Percent Effect” value was 10.71%. Cc1ccc(CNCc2nccn2C)c(OC(C)(C)C)c1 was tested, and the “Percent Effect” value was 50.94%. In the case of CC(C)NC(=O)CCC(=O)N1CCC(c2noc3cc(F)ccc23)CC1, the “Percent Effect” value is reported as 74.12%. With Cc1cc(C)n(-c2cncc(NCCNC(=O)C(C)C)n2)n1 the “Percent Effect” value was -20.98%. For Cc1ccc(-c2nc(CN3CCn4c(nnc4C4CC4)C3)cs2)o1, the “Percent Effect” value was 171.6%. CC1CCN(C(=O)[C@@H]2C[C@@H]3CCN(Cc4nccs4)C[C@H]3O2)CC1.O=C(O)C(F)(F)F was tested, and the “Percent Effect” value was 11.99%. Cc1ccc(CNCc2nccn2C)c(OCC2CC2)c1 was tested, and the “Percent Effect” value was 39.25%. CC(C)n1c(C2CCCN(CC(=O)NC3CC3)C2)nc2ccccc21 (stereo not drawn) was tested, and the “Percent Effect” value was -32.24%. In the case of Cn1cccc1C(=O)N1CCC2(CCN2c2ncccn2)C1.O=C(O)C(F)(F)F (stereo not drawn), the “Percent Effect” value is reported as 8.832%. CN1C(=O)CC(c2ccccc2)C12CCN(CCO)CC2.O=C(O)C(F)(F)F (stereo not drawn) was tested, and the “Percent Effect” value was 13.27%. For CCn1c(NCc2ccccc2)nc2c(C)nn(C)c2c1=O, the “Percent Effect” value was 12.91%. With CC(CS(C)(=O)=O)NCc1cc(Cl)ccc1F (stereo not drawn) the “Percent Effect” value was -12.53%. Cl.NC(=O)C1CNCCN1C(=O)COc1ccccc1 (stereo not drawn) was tested, and the “Percent Effect” value was -11.48%. For COCCN1CCc2ncnc(NC(C)C)c2CC1.O=C(O)C(F)(F)F, the “Percent Effect” value was -1.499%. With COCC1N(C(=O)c2ccco2)[C@H]2CC[C@]1(O)CC2 (stereo partly drawn) the “Percent Effect” value was 16.02%. For COc1cc(N2C[C@H]3CCC[C@@H](CN(C)C)[C@H]3C2)ncn1.O=C(O)C(F)(F)F, the “Percent Effect” value was -30.27%. Cc1nccn1CCCn1cncc1-c1ccc2c(c1)CCC(C)N2C.Cl (stereo not drawn) was tested, and the “Percent Effect” value was 8.681%. In the case of CN(C)C(CNC(=O)c1cc2c([nH]c1=O)CCCC2=O)c1ccsc1 (stereo not drawn), the “Percent Effect” value is reported as -5.178%. CC(=O)Nc1ccc(CN2C[C@H]3CC[C@@H]2CN(c2ncccn2)C3)cc1 was tested, and the “Percent Effect” value was 8.779%. With Cc1cc(NC(=O)NCCc2ccsc2)n(C)n1 the “Percent Effect” value was 63.69%. For Cc1cccc(C(=O)N2CCn3cnc(COCC4CC4)c3C2)c1, the “Percent Effect” value was 29.98%. With CC(C)NC(=O)[C@@H]1C[C@@H]2CCN(Cc3ccoc3)C[C@H]2O1.O=C(O)C(F)(F)F the “Percent Effect” value was 43.76%. For CNC(=O)CN1CCOCC2(CN(CCC(F)(F)F)CCO2)C1.O=C(O)C(F)(F)F.O=C(O)C(F)(F)F (stereo not drawn), the “Percent Effect” value was -25.1%. CCOC(=O)C(C)Nc1cccc(COCc2ccco2)c1 (stereo not drawn) was tested, and the “Percent Effect” value was 104.6%. Cc1ccc([C@]2(O)CC[C@H]3CN(Cc4cccc(F)c4F)C[C@H]32)nc1.O=C(O)CC(O)(CC(=O)O)C(=O)O was tested, and the “Percent Effect” value was 2.948%. For O=C(CCn1c(=O)oc2ccccc21)NCC(O)c1ccc(F)c(F)c1 (stereo not drawn), the “Percent Effect” value was 64.78%. With Cc1cc(Cl)ccc1-n1ncc(C(=O)N(C)CCc2ccccn2)c1N the “Percent Effect” value was 67.07%. In the case of CCCN(Cc1nc2ccccc2[nH]1)Cc1ccccc1OC, the “Percent Effect” value is reported as 67.04%. O=C(O)C(F)(F)F.O=C(O)C(F)(F)F.c1cncc(-c2ccc3c(c2)CCC32CCN(Cc3nccs3)CC2)c1 was tested, and the “Percent Effect” value was 74.6%. For Cc1ccc(CN(CCCN2CCOCC2)Cc2cncn2C)o1.O=C(O)CC(O)(CC(=O)O)C(=O)O, the “Percent Effect” value was 7.314%. In the case of CC(Cn1ccnc1)NCc1cc(Br)c2c(c1)OCO2.Cl (stereo not drawn), the “Percent Effect” value is reported as -15.88%. For COCCC(=O)Nc1nccn1Cc1ccc(Br)cc1, the “Percent Effect” value was 102.5%. In the case of Cc1cnn(CCNCc2csc(-c3ccsc3)n2)c1, the “Percent Effect” value is reported as 107.8%. For CC(=O)N1N=C(c2ccccc2)OC1C(=O)NCCN(C(C)C)C(C)C (stereo not drawn), the “Percent Effect” value was 73.05%. CN1CCCC1c1cccc(Cc2ccc(F)cc2)n1 (stereo not drawn) was tested, and the “Percent Effect” value was 24.93%. In the case of Cc1ccc(C2NC(=O)c3cc(C(C)C)sc3N2)cc1 (stereo not drawn), the “Percent Effect” value is reported as 19.82%. CNc1cc(CCNC(=O)C2CCCC2)nc(-c2ccccn2)n1 was tested, and the “Percent Effect” value was 89.44%. With COc1ccccc1C(=O)N1CC(=O)N(CC2CC2)CC(O)C1 (stereo not drawn) the “Percent Effect” value was 43.16%. With COCC(=O)NC1CC2(CCN(CC3CC3)CC2)Oc2ccccc21.O=C(O)C(F)(F)F (stereo not drawn) the “Percent Effect” value was -26.45%. With Cn1ncc2c1C(COCC1CC1)N(Cc1ccoc1)CC2.O=C(O)C(F)(F)F.O=C(O)C(F)(F)F (stereo not drawn) the “Percent Effect” value was -34.45%. NCC1CCCN(c2nc(-c3ccccc3)nc3c2CCNCC3)C1 (stereo not drawn) was tested, and the “Percent Effect” value was 69.25%. In the case of CNC(=O)CCCNc1cc(C)nc2cc(C)nn12, the “Percent Effect” value is reported as -5.305%. COc1cc(CN(CCCN(C)C)Cc2ccccn2)cc2c1OCO2.O=C(O)CC(O)(CC(=O)O)C(=O)O was tested, and the “Percent Effect” value was -27.2%. Cl.Cn1nc(C2CCN(C(=O)CN3CCCCC3)CC2)c2cccnc21 was tested, and the “Percent Effect” value was -23.31%.
